Results as given in the supplement of paper PMC10981050.
Several values for one entry are separate records, joined by “and”; a condition that tells them apart may be missing. Equal values may be shown once. Where a name gives a salt, the structure may show the parent alone.

Assays:
Test in all cases: cell viability relative to vehicle control; higher = less cytotoxic
Settings in all cases: 10 µM
K562 = system: K562
Summary of the method: (§1)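 Each screen used CRISPR-edited mutant and wild-type clones from four leukaemia lines. Compounds were acoustically dispensed at a single 10 µM dose, and CellTiter-Glo luminescence was read after 48 h with the supernatant first removed. Viability was analysed in Genedata Screener and given as percent of the on-plate vehicle control.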

MARIMO = system: MARIMO
Summary of the method: as §1

MOLM14 = system: MOLM14
Summary of the method: as §1

OCI-AML2 = system: OCI-AML2
Summary of the method: as §1

| Compound | cell viability (K562; SRSF2 genotype: SRSF2 P95H/wt) | cell viability (K562; SRSF2 genotype: SRSF2 wt/wt) [%] | cell viability (MARIMO; SRSF2 genotype: SRSF2 P95H/wt) [%] | cell viability (MARIMO; SRSF2 genotype: SRSF2 wt/wt) [%] | cell viability (MOLM14; SRSF2 genotype: SRSF2 P95H/wt) [%] | cell viability (MOLM14; SRSF2 genotype: SRSF2 wt/wt) [%] | cell viability (OCI-AML2; SRSF2 genotype: P95H/wt) [%] | cell viability (OCI-AML2; SRSF2 genotype: wt/wt) [%] |
| --- | --- | --- | --- | --- | --- | --- | --- | --- |
| CCOC(=O)[C@H](CCc1ccccc1)N[C@@H](C)C(=O)N1C(=O)N(C)C[C@H]1C(=O)O [Imidapril HCl] | 93.9% and 85.6% | 90.9 | 84.9 | 94.4 | 95.1 | 95.2 | 108 | 87.7 |
| O=C(O)Cc1ccccc1Nc1c(Cl)cccc1Cl [Diclofenac Sodium] | 94.9% and 97.8% | 102 | 103 | 110 | 108 | 100 | 91.1 | 102 |
| C=C1C(=O)[C@]23[C@H](O)[C@H]1CC[C@H]2[C@@]12CO[C@]3(O)[C@@H](O)[C@@H]1C(C)(C)CC[C@@H]2O [Oridonin (Isodonol)] | 26.2% and 29.8% | 24.2 | 37.5 | 30.1 | 9.97 | 3.32 | 17.9 | 13.2 |
| Nc1ccc(C(=O)O)c(O)c1 [Sodium 4-Aminosalicylate] | 89.6% and 88.1% | 81.3 | 85.7 | 92.5 | 88.7 | 88.1 | 86.3 | 97.5 |
| CC1=NN(c2ccccc2)C(=O)C1 [Edaravone (MCI-186)] | 107% and 105% | 107 | 111 | 108 | 96.3 | 109 | 116 | 103 |
| CCc1ccc(CCOc2ccc(CC3SC(=O)NC3=O)cc2)nc1 (stereo not drawn) [Pioglitazone (Actos)] | 98.5% and 116% | 109 | 104 | 103 | 102 | 108 | 111 | 103 |
| CN(Cc1cnc2nc(N)nc(N)c2n1)c1ccc(C(=O)N[C@@H](CCC(=O)O)C(=O)O)cc1 [Abitrexate (Methotrexate)] | 99.8% and 103% | 45.1 | 93 | 93.5 | 103 | 74 | 99.2 | 96.9 |
| C[N+]12CCc3cc4c(cc3C1(O)Cc1ccc3c(c1C2)OCO3)OCO4 (stereo not drawn) [Hydroprotopine] | 94.4% and 93.5% | 89.5 | 84.6 | 91.9 | 91.2 | 98.8 | 96.3 | 99 |
| O=C(O)c1ccccc1C(=O)Nc1ccc(-c2ccccc2)cc1 [Kartogenin] | 106% and 113% | 103 | 105 | 107 | 106 | 105 | 105 | 97.9 |
| CCN(CC)C(=O)/C(C#N)=C/c1cc(O)c(O)c([N+](=O)[O-])c1 [Entacapone] | 101% and 105% | 107 | 101 | 102 | 102 | 102 | 114 | 97.4 |
| CC(C)(O)[C@H]1CC[C@@](C)(C2[C@@H](O)C[C@@]3(C)[C@@H]4C[C@H](O)C5C(C)(C)[C@@H](O)CCC56CC46CC[C@]23C)O1 (stereo partly drawn) [Cycloastragenol] | 105% and 109% | 97.6 | 112 | 118 | 108 | 107 | 111 | 110 |
| COc1cc2c(cc1OC)[C@@H](Cc1ccc(O)c(Oc3cc4c(cc3OC)CCN(C)[C@@H]4Cc3ccc(O)cc3)c1)N(C)CC2 [Liensinine] | 86.6% and 83% | 78.5 | 63.3 | 74.6 | 69.1 | 83.3 | 63.2 | 59.9 |
| CC1=C(C(=O)OC2CCCCC2)C(c2ccc([N+](=O)[O-])cc2)C2=C(CC(C)(C)CC2=O)N1 (stereo not drawn) | 30.9% and 13.9% | 47.4 | 84.3 | 66 | 10.5 | 13.7 | 52.6 | 43.5 |
| COC(=O)C=Cc1ccc(O)c(OC)c1 [Ferulic acid methyl ester] | 106% and 99.9% | 108 | 95.4 | 104 | 105 | 104 | 104 | 104 |
| CC(C)Cc1ccc([C@@H](C)C(=O)NS(C)(=O)=O)cc1 [Reparixin (Repertaxin)] | 102% and 97.5% | 98.4 | 97.6 | 99.2 | 95.7 | 98.4 | 93.3 | 105 |
| CCC(=O)O[C@]1(C(=O)CCl)[C@@H](C)C[C@H]2[C@@H]3CCC4=CC(=O)C=C[C@]4(C)[C@@]3(F)[C@@H](O)C[C@@]21C [Clobetasol propionate] | 88.3% and 95.4% | 88.2 | 85.1 | 96.7 | 81.2 | 80.8 | 90.5 | 101 |
| C=CC(=O)Nc1cc(Nc2nccc(-n3cc(CN(C)C)c(-c4ccccc4)n3)n2)c(OC)cc1N1CCOCC1 | 85.6% and 94.6% | 84.8 | 76.5 | 80.2 | 74.2 | 75.5 | 63.9 | 63.3 |
| CCCCCCCCOc1ccccc1C(=O)Nc1ccc(C(=O)OCC[N+](C)(CC)CC)cc1 [Otilonium Bromide] | 78.5% and 92% | 92.3 | 84.9 | 84.5 | 76.7 | 89 | 34.4 | 70.2 |

| Compound | cell viability (K562; SRSF2 genotype: SRSF2 P95H/wt) | cell viability (K562; SRSF2 genotype: SRSF2 wt/wt) [%] | cell viability (MARIMO; SRSF2 genotype: SRSF2 P95H/wt) [%] | cell viability (MARIMO; SRSF2 genotype: SRSF2 wt/wt) [%] | cell viability (MOLM14; SRSF2 genotype: SRSF2 P95H/wt) [%] | cell viability (MOLM14; SRSF2 genotype: SRSF2 wt/wt) [%] | cell viability (OCI-AML2; SRSF2 genotype: P95H/wt) [%] | cell viability (OCI-AML2; SRSF2 genotype: wt/wt) [%] |
| --- | --- | --- | --- | --- | --- | --- | --- | --- |
| CC(C)(C)C#Cc1cc(N(C(=O)[C@H]2CC[C@H](C)CC2)[C@H]2CC[C@H](O)CC2)c(C(=O)O)s1 [Lomibuvir (VX-222, VCH-222)] | 108% and 102% | 107 | 113 | 115 | 109 | 106 | 124 | 120 |
| O=C(O)c1ccc(O)c2ncccc12 | 99.2% and 102% | 97.3 | 107 | 108 | 98.9 | 102 | 108 | 102 |
| COc1ccc(C[C@@H](C)NC[C@H](O)c2ccc(O)c(NC=O)c2)cc1 [Arformoterol Tartrate] | 97.2% and 91.1% | 98.8 | 85.2 | 106 | 86.5 | 90.9 | 109 | 103 |
| O=C1N=C(N2CCOCC2)CN1c1ccc(Cl)cc1 | 107% and 99% | 94.4 | 99.3 | 111 | 94.8 | 104 | 95.4 | 86.8 |
| COc1ccc2c(c1)c(CC(=O)OCC(=O)O)c(C)n2C(=O)c1ccc(Cl)cc1 [Acemetacin (Emflex)] | 101% and 98.4% | 93.5 | 97.8 | 94.9 | 95.4 | 98.6 | 108 | 104 |
| O=c1cc(-c2ccc(O)cc2)oc2cc(O)c(O)c(O)c12 [Scutellarein] | 92% and 86.2% | 95 | 102 | 91.3 | 107 | 103 | 102 | 97 |
| COC1=CC(=O)c2ccccc2C1=O [2-Methoxy-1,4-naphthoquinone] | 3.03% and 1.06% | 18.6 | 46.3 | 48 | 31.2 | 17.5 | 36.9 | 38.8 |
| O=C(Nc1cccc(Cl)c1)c1ccccn1 | 99.3% and 105% | 97 | 98.5 | 109 | 112 | 114 | 96.2 | 97 |
| C=C1CCN([C@H](C)[C@](O)(Cn2cncn2)c2ccc(F)cc2F)CC1 [Efinaconazole] | 86.9% and 94% | 96.9 | 76.3 | 88.3 | 85.8 | 95.8 | 82.2 | 83.5 |
| CCn1cc(-c2ccnc3[nH]c(-c4cccc(CN(C)C)c4)cc23)c(-c2ccc(NC(=O)N(C)C)cc2)n1 | 36.2% and 51.2% | 45.9 | 30.3 | 27 | 1.95 | 2.96 | 1.06 | 7.2 |
| COc1c(N2CCNC(C)C2)c(F)cc2c(=O)c(C(=O)O)cn(C3CC3)c12 (stereo not drawn) [Gatifloxacin] | 97.2% and 103% | 108 | 112 | 108 | 102 | 101 | 104 | 100 |
| NC(=O)N1CCC(CC(=O)N2CCC([C@H]3c4ncc(Br)cc4CCc4cc(Cl)cc(Br)c43)CC2)CC1 | 49.1% and 62.3% | 52.4 | 44.8 | 45.7 | 37.4 | 35.7 | 38 | 32 |
| O=C1CN(/N=C/C=C/c2ccc([N+](=O)[O-])o2)C(=O)N1 [Furagin] | 105% and 103% | 104 | 93.7 | 107 | 105 | 108 | 101 | 108 |
| COc1cc2ncnc(Oc3ccc(CC(=O)Nc4cnn(C(C)C)c4)cc3)c2cc1OC | 74.8% and 98.4% | 72.4 | 113 | 107 | 16.1 | 14.1 | 36.1 | 42.4 |
| NS(=O)(=O)c1ccccc1 [Benzenesulfonamide] | 100% and 106% | 109 | 97.9 | 109 | 96.5 | 106 | 107 | 91.7 |
| Cc1cc(Nc2cc(N)ncn2)c(=O)n2c1C(=O)NC21CCCCC1 | 89.2% and 85.2% | 87.7 | 86 | 98.2 | 83.5 | 92 | 89 | 88.5 |
| CC[C@H](C)n1cc(C)c2c(C(=O)NCc3c(C)cc(C)[nH]c3=O)cc(-c3ccc(N4CCNCC4)nc3)cc21 | 78.3% and 82.1% | 78.2 | 80.9 | 94.6 | 81.6 | 81.7 | 68 | 75.4 |
| Cc1cc2c(F)c(Oc3ncnn4cc(OC[C@@H](C)OC(=O)[C@H](C)N)c(C)c34)ccc2[nH]1 | 89.4% and 85.9% | 82 | 93.5 | 104 | 82 | 87.4 | 78.8 | 81.5 |
